Results reported in the supplement of paper PMC10849652.
Targets with a hit are over-represented here; the source holds about 8,800 in all. About 0.5% of all pairs of compound and target were hits. A number with no mark means an inactive call.

Legend:
Experiment in all cases: log2 fold change, soluble protein after heating vs DMSO (PISA); higher = thermal stabilisation; K562 lysate, 10 uM; active = over 0.2 and 3.5 SD of the protein, either way, in both replicates (recomputed)
erlotinib = compound: C#Cc1cccc(Nc2ncnc3cc(OCCOC)c(OCCOC)cc23)c1 [erlotinib]
Summary of the method: (§1)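 Values give the log-two fold change in thermal stability against solvent controls, from duplicates. Crude K562 extract at 1 mg/mL protein, made by dounce homogenisation in PBS pH 7.4 with 1 mM MgCl2, was treated with 10 μM compound for 30 min. After 3 min heating across 48°C-58°C, aliquots were pooled, adjusted to 0.5% NP-40 at 4°C and centrifuged at 21,000xg for 90 min. The supernatant was measured by TMTpro 16plex LC-MS/MS with channel sums equalised.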

[1] = compound: C/C(=N\NC(=O)C1=CC(=CC=C1)S(=O)(=O)N2CCOCC2)/C3=C(C=CC(=C3)Cl)O
Summary of the method: as §1

[2] = compound: C1=CC(=CC=C1C2=NC3=C(N2)C=C(C=C3)C(=O)N)OC4=CC=C(C=C4)Cl
Summary of the method: as §1

[3] = compound: C1=CC2=C(C=CC(=C2)/C=C\3/C(=O)NC(=NCC4=CC=CS4)S3)N=C1
Summary of the method: as §1

[4] = compound: C1=CC2=NC=CN=C2C=C1/C=C/3\C(=O)NC(=O)S3
Summary of the method: as §1

[5] = compound: C1=CC=C(C=C1)C2=NC(=C(N2)C3=CC=NC=C3)C4=CC(=C(C=C4)Cl)O
Summary of the method: as §1

[6] = compound: C1=CC=C2C(=C1)C3=NNC4=CC=CC(=C43)C2=O
Summary of the method: as §1

[7] = compound: C1CCN(C1)C(=O)NC2=CC=CC(=C2)NC3=NC=C(C(=N3)NCCC4=CN=CN4)Br
Summary of the method: as §1

[8] = compound: C1CN(CCC1(CC2=CC=C(C=C2)Cl)N)C3=NC=NC4=C3C=CN4
Summary of the method: as §1

IRAK-1-4 Inhibitor I = compound: C1COCCN1CCN2C3=CC=CC=C3N=C2NC(=O)C4=CC(=CC=C4)[N+](=O)[O-] [IRAK-1-4 Inhibitor I]
Summary of the method: as §1

Chain of UniProt Q9H939 (Q9H939 whole entry, looked up): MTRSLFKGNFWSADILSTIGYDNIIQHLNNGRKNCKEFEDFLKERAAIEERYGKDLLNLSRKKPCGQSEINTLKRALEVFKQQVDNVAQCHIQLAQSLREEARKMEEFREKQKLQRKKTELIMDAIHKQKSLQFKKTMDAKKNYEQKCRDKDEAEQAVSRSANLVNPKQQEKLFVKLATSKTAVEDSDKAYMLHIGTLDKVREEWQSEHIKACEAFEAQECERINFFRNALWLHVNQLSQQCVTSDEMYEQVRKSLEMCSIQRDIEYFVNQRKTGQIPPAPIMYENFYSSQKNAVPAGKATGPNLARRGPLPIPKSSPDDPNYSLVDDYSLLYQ
Chain of UniProt O15031 (O15031 whole entry, looked up): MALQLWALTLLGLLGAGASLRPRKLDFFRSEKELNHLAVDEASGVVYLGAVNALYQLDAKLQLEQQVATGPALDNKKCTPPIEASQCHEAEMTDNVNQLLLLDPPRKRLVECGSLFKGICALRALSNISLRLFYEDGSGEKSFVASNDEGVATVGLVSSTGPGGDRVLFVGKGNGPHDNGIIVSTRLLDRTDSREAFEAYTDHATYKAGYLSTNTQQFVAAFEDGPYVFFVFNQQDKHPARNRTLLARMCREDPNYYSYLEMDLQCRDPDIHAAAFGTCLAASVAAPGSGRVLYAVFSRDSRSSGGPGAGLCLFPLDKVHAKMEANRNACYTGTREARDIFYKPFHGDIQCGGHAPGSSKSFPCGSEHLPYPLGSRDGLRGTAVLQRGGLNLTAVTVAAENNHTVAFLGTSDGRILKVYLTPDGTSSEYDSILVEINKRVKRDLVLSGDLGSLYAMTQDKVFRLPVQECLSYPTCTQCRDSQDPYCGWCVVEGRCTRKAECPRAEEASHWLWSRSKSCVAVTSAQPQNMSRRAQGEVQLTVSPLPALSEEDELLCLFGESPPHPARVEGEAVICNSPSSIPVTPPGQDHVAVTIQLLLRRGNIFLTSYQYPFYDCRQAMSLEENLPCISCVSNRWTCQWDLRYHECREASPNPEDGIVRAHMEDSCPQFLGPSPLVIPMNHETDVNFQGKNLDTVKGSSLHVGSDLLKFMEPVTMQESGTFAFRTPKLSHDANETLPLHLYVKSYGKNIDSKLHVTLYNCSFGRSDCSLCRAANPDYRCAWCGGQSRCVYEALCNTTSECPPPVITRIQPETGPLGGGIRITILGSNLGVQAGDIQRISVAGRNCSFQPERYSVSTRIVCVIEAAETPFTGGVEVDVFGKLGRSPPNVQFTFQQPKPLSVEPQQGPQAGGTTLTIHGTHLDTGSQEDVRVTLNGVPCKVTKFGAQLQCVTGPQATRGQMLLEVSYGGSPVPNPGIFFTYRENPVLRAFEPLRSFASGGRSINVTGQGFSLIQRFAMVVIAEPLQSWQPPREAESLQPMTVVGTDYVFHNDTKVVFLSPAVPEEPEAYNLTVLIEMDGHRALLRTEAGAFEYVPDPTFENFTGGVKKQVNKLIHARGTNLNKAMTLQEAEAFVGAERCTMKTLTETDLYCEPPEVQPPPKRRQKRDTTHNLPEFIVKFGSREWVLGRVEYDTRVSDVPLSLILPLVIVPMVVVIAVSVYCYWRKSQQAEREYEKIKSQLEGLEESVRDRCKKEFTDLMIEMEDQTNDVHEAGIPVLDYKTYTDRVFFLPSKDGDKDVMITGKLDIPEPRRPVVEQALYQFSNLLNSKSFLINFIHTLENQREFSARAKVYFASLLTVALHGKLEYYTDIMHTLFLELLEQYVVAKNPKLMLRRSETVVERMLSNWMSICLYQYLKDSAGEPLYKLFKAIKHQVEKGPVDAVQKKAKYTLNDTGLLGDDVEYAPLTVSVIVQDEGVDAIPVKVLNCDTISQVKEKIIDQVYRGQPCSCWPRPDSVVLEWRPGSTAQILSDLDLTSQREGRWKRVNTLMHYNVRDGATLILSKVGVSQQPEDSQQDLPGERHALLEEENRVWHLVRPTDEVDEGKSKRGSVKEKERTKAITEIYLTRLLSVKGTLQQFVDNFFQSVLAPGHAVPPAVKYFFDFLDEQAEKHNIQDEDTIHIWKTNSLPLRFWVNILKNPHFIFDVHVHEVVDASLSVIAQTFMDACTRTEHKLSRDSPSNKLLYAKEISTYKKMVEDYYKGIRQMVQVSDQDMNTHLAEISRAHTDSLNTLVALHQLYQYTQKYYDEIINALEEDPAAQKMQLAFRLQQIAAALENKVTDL
Chain of UniProt Q05397 (Q05397 whole entry, looked up): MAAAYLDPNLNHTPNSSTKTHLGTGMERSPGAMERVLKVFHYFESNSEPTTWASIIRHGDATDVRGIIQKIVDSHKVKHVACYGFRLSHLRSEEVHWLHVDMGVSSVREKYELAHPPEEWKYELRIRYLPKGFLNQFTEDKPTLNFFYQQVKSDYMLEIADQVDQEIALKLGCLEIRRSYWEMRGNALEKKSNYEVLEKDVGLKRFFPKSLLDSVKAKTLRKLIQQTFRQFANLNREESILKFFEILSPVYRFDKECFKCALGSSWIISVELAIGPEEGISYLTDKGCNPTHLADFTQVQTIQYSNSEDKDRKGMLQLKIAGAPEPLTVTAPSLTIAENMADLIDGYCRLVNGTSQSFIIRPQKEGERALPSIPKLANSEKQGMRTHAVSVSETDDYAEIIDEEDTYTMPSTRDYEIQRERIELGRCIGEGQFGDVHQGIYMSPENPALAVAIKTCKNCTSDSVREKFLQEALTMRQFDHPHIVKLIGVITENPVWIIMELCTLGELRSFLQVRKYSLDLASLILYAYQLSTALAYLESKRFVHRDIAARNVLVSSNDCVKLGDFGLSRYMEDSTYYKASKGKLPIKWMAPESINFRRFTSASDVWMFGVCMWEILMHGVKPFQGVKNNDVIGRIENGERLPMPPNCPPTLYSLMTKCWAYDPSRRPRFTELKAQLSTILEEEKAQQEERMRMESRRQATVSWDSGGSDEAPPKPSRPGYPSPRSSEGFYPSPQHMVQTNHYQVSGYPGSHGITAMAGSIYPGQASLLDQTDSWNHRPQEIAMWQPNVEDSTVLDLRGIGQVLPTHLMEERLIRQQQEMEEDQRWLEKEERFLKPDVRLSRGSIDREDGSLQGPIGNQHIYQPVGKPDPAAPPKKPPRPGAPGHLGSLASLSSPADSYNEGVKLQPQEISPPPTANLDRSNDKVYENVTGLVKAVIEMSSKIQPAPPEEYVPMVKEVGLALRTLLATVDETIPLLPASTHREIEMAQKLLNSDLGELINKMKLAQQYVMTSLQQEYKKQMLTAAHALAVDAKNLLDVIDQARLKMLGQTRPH
Chain of UniProt P41219 (P41219 whole entry, looked up): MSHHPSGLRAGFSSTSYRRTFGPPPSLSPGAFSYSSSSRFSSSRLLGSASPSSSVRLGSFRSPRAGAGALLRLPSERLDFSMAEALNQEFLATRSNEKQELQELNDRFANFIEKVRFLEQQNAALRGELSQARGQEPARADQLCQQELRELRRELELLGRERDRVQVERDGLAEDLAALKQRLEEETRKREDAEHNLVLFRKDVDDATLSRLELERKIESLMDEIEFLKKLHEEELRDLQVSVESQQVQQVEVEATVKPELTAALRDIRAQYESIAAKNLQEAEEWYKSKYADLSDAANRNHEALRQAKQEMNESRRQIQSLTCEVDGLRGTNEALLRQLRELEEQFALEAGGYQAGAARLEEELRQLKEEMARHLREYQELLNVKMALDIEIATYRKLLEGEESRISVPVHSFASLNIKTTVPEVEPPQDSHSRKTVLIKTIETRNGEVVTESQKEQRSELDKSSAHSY
Chain of UniProt Q93100 (Q93100 whole entry, looked up): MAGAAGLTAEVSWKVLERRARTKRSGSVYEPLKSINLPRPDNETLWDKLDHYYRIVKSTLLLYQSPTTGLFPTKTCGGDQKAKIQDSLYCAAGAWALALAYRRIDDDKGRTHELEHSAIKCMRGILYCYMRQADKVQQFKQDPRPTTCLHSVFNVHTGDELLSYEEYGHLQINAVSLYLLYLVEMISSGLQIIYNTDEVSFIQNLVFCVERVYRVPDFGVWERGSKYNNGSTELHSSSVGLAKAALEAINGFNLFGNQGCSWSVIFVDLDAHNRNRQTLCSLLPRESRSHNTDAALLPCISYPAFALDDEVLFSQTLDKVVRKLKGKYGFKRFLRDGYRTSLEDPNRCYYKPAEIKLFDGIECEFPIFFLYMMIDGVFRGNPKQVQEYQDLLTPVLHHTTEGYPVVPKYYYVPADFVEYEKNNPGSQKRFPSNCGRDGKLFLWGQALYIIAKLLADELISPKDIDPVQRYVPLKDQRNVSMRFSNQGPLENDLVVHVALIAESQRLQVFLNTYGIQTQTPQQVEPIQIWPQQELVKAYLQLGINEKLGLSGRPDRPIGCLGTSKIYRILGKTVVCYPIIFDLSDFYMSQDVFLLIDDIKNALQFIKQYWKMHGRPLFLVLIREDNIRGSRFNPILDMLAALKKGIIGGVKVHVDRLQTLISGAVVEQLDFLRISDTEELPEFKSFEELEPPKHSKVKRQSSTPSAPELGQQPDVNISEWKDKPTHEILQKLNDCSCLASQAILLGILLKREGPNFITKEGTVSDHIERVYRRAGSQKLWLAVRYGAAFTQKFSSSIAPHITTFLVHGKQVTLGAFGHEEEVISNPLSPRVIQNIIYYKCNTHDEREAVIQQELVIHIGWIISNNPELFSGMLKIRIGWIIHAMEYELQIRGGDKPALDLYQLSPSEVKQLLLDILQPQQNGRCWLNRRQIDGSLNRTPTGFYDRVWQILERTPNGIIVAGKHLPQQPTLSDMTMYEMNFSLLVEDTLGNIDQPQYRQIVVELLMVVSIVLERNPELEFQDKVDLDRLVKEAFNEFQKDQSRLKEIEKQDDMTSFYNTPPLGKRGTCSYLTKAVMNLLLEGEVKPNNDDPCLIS
Chain of UniProt Q15004 (Q15004 whole entry, looked up): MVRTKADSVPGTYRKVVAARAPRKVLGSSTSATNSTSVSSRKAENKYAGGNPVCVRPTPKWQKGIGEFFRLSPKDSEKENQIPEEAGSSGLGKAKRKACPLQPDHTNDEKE

Row | Target | log2 fold change (erlotinib) | log2 fold change [1] | log2 fold change [2] | log2 fold change [3] | log2 fold change [4] | log2 fold change [5] | log2 fold change [6] | log2 fold change [7] | log2 fold change [8] | log2 fold change (IRAK-1-4 Inhibitor I)
1 | PRKAB2 (UniProt O43741) | -0.032 | -0.165 | 0.096 | -0.041 | 0.031 | 0.039 | 0.153 | 0.196 | 0.042 | 0.24
2 | PICALM (UniProt H0YEH1) | -0.004 | -0.111 | 0.053 | 0.066 | -0.021 | -0.015 | 0.106 | -0.219 | -0.333 | 0.053
3 | PELO (UniProt Q9BRX2) | 0 | -0.047 | -0.058 | -0.014 | -0.002 | 0 | -0.038 | -0.021 | -0.049 | 0
4 | PIK3R2 (UniProt O00459) | -0.022 | -0.02 | -0.008 | 0.097 | 0.251 | -0.09 | 0.047 | 0.068 | -0.059 | -0.01
5 | PIGO (UniProt Q8TEQ8) | 0.179 | -0.423 | -0.266 | 0.242 | 0.132 | 0.001 | -0.285 | -0.001 | 0.117 | 0.114
6 | PTGR2 (UniProt Q8N8N7) | 0.01 | 0.064 | 0.001 | 0.065 | -0.041 | 0.054 | 0.016 | 0.015 | 0.001 | -0.035
7 | PTPN23 (UniProt Q9H3S7) | 0.017 | -0.029 | 0.016 | -0.01 | -0.023 | 0.008 | -0.028 | -0.013 | -0.003 | -0.004
8 | PDPK1 (UniProt O15530) | -0.066 | -0.007 | -0.081 | -0.047 | -0.055 | 0.005 | 0.298 | 0.552 (active) | 0.019 | 0.018
9 | PLXNB2 (UniProt O15031) | -0.014 | -0.027 | -0.013 | -0.04 | -0.037 | 0.005 | -0.018 | -0.017 | 0.049 | 0.004
10 | POLD1 (UniProt P28340) | 0.016 | -0.05 | 0.013 | 0.008 | -0.008 | 0.015 | -0.029 | -0.006 | 0.007 | -0.01
11 | PES1 (UniProt O00541) | 0 | -0.071 | -0.014 | -0.044 | -0.001 | 0.001 | -0.012 | 0.025 | -0.056 | 0.037
12 | PHKB isoform 3 (UniProt Q93100) | -0.053 | -0.049 | 0 | 0.044 | 0.082 | 0.036 | 0.142 | 0.038 | 0.01 | 0.006
13 | PPIL2 (UniProt Q13356) | -0.03 | 0.02 | 0.007 | 0.021 | -0.002 | 0.039 | -0.045 | -0.036 | 0.003 | -0.016
14 | PRMT7 (UniProt Q9NVM4) | -0.042 | 0.004 | 0.024 | 0.038 | 0.008 | -0.023 | -0.083 | -0.033 | -0.031 | -0.008
15 | PPCDC (UniProt Q96CD2) | -0.019 | 0.075 | 0.033 | -0.115 | 0.004 | 0.002 | -0.115 | -0.05 | 0.084 | 0.023
16 | PRPF6 (UniProt O94906) | 0.018 | 0.038 | -0.003 | -0.035 | 0.001 | 0.037 | -0.018 | -0.056 | -0.032 | -0.046
17 | PRPH isoform 2 (UniProt P41219) | -0.007 | 0.042 | -0.025 | -0.032 | 0.066 | -0.001 | -0.114 | 0.072 | -0.005 | -0.011
18 | PIR (UniProt O00625) | 0.017 | -0.212 | 0.01 | 0.034 | -0.034 | 0.006 | 0.151 | 0.014 | 0.027 | -0.02
19 | PFKFB4 (UniProt Q16877) | 0.02 | 0.044 | 0.041 | -0.024 | -0.031 | 0.096 | -0.083 | -0.003 | 0.067 | -0.023
20 | PLEKHO2 (UniProt Q8TD55) | 0.188 | 0.008 | -0.023 | 0.106 | -0.06 | 0.184 | -0.014 | -0.075 | 0.186 | -0.004
21 | PDE4DIP isoform 4 (UniProt Q5VU43) | 0.002 | -0.026 | 0.017 | 0.004 | -0.004 | 0 | -0.111 | -0.009 | 0.055 | 0.024
22 | PCLAF (UniProt Q15004) | 0 | -0.026 | 0.057 | -0.006 | -0.059 | -0.015 | 0.012 | 0.037 | -0.052 | 0.016
23 | PRKD2 isoform 3 (UniProt Q9BZL6) | 0.085 | -0.047 | 0.031 | -0.112 | 0.028 | 0.014 | -0.037 | -0.175 | -0.009 | 0.021
24 | PHKA1 (UniProt P46020) | -0.011 | 0.003 | -0.015 | 0.063 | 0.078 | -0.027 | 0.205 | 0.05 | 0.026 | 0.01
25 | PWP1 (UniProt Q13610) | -0.02 | -0.025 | 0.045 | 0.057 | 0.007 | 0 | 0.031 | 0.008 | -0.032 | 0.005
26 | PTK2 (UniProt Q05397) | -0.018 | -0.009 | 0.045 | -0.031 | -0.045 | -0.02 | 0.271 | 0.32 | -0.045 | 0.22
27 | PSTPIP2 (UniProt Q9H939) | 0.002 | 0.05 | -0.028 | 0.055 | -0.031 | -0.003 | -0.122 | 0.01 | 0.005 | 0.009
28 | PGLS (UniProt O95336) | -0.019 | -0.026 | -0.08 | -0.039 | -0.039 | -0.077 | -0.04 | -0.112 | 0.025 | -0.043
29 | PRKACB isoform 2 (UniProt P22694) | -0.033 | -0.03 | -0.03 | 0.04 | -0.028 | -0.019 | 0.129 | 0.352 (active) | 0.354 (active) | 0.009
